SMILES strings stand for the structures. Several values for one entry are separate records, joined by “and”; a condition that tells them apart may be missing. Identical values can stand only once. Records with an inconclusive call do not appear. Activity calls are given as the source filed them. Calls follow the shape of the dose curve; as a rule, active = well fitted curve in the direction sought with a large enough effect; inconclusive = small, poorly fitted or top-dose-only effect, or another doubt; inactive = no such curve, though single readings can be large or run the other way.
Potency is read from the fitted curve at half-maximal effect.

The target in this test is Lysosomal acid glucosylceramidase (Homo sapiens) (UniProt P04062). Description: qHTS Assay for Inhibitors and Activators of N370S glucocerebrosidase as a Potential Chaperone Treatment of Gaucher Disease: Primary Screen Confirmation.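 As to Potency: enzyme source is Gaucher patient spleen homogenate not purified recombinant protein.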 The following applies: N370S glucocerebrosidase enzyme activity, fluorogenic substrate; series mostly up to 54 µM. The method, boiled down: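 Patient-spleen homogenate carrying N370S GC (27 ug) in pH 5.0 citrate buffer with 0.01% Tween-20, 1 mM 4-methylumbelliferyl-beta-glucoside, 40 min at 37C; fluorescence 365/440 nm after NaOH/glycine stop; AC50 from Hill fits.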
Lysosomal acid glucosylceramidase (Homo sapiens), sequence (P04062 whole entry N409S): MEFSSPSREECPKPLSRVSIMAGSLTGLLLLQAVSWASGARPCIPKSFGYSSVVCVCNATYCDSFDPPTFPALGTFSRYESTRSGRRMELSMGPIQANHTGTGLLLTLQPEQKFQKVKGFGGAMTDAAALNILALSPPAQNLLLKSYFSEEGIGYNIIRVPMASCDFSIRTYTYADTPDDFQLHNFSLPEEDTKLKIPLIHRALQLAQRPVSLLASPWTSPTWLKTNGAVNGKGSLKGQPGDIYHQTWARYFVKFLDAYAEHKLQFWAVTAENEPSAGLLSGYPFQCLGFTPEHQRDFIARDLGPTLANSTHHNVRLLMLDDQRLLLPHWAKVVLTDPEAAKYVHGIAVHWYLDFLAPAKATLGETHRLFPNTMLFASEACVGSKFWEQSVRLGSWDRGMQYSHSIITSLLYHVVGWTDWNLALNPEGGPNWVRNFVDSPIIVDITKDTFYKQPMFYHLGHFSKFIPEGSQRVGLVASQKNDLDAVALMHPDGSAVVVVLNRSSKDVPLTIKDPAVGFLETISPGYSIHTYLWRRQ
On the technique in general: In qHTS, concentration-response curves come from the screen itself.
As for `S=C(NCCCc1cnc[nH]1)NCCCN(CCc1ccccc1)c1ccc(Br)cn1`, the Potency is 2.25 µM (active). As to `Cc1ccc(S(=O)(=O)N2CCN(c3nc(-c4cccs4)nc(C)c3C)CC2)cc1`, the Potency is 2.84 µM (active). The figure for `Cc1ccc(S(=O)(=O)N(C)CCN(C)c2nc(-c3cccs3)nc3ccccc23)cc1` is 2.25 µM (active). The figure for `CC(C)(C)c1ccc(S(=O)(=O)N2CCN(c3nc(-c4cccs4)nc4ccccc34)CC2)cc1` is 1.3 µM (active) and 1.46 µM (active); for `O=S(=O)(c1ccc(Cl)cc1)N1CCN(c2nc(-c3ccc(F)cc3)nc3cc(Cl)ccc23)CC1` it is “inactive”.

Regarding `COc1ccc(-c2cc3ccc(OCC(C)=O)cc3oc2=O)cc1`, the Potency result was “inactive”. The entry for `CCOc1ccccc1NC(=O)CN(c1ccc(C)cc1)S(=O)(=O)c1c(C)noc1C` is “inactive”; for `COc1ccccc1NC(=O)COc1ccccc1C(=O)Nc1ccccc1` it is “inactive”; for `Cc1ccc(S(=O)(=O)N2CCN(c3nc(-c4cnccn4)nc4ccccc34)CC2)cc1` it is “inactive”.

Take `S=C(NCCCCN(Cc1ccc(Cl)cc1)c1ccc(Br)cn1)NCCCc1cnc[nH]1`: the Potency was 0.635 µM (active).

On to `Cc1ccc(S(=O)(=O)N2CCN(c3nc(-c4cccs4)nc4ccccc34)CC2)cc1`, for which the Potency was 259 nM (active) and 730 nM (active) and 366 nM (active). The value for `O=S(=O)(c1cccc(F)c1)N1CCN(c2nc(-c3cccs3)nc3ccccc23)CC1` was 1.01 µM (active); that for `CC(=O)c1ccccc1S(=O)(=O)N1CCN(c2nc(-c3cccs3)nc3ccccc23)CC1` was 3.26 µM (active). The figure for `O=S(=O)(c1ccc2c(Cl)cccc2c1)N1CCN(c2nc(-c3cccs3)nc3ccccc23)CC1` is 2.01 µM (active). Take `COC(=O)c1nc(N2CCN(S(=O)(=O)c3ccc(C)cc3)CC2)c2ccccc2n1`: the Potency is 16.3 µM (active). The value for `O=S(=O)(c1ccc(Cl)cc1)N1CCN(c2nc(-c3cccs3)nc3ccccc23)CC1` was 1.46 µM (active) and 1.13 µM (active) and 1.63 µM (active). The figure for `Cc1cc(C)cc(N(CC(=O)NC2CCC(C)CC2)S(=O)(=O)c2c(C)[nH]c(=O)[nH]c2=O)c1` (centres undefined) is 2.51 µM (active); for `Cc1cc(C)n2ncc(C(=O)Nc3cccc(O)c3)c2n1` it is “inactive”; for `O=[N+]([O-])c1ccc(S(=O)(=O)N2CCN(c3nc(-c4cccs4)nc4ccccc34)CC2)cc1` it is 3.2 µM (active). The entry for `Cc1ccc(S(=O)(=O)N2CCN(c3nc(-n4cnc5ccccc54)nc4ccccc34)CC2)cc1` is “inactive”. On to `Cc1ccc(S(=O)(=O)N2CCN(c3nc(-c4ccc(CN5CCOCC5)s4)nc4ccccc34)CC2)cc1`, for which the Potency was 11.3 µM (active). The value for `O=C(c1ccccc1)N1CCN(c2nc(-c3cccs3)nc3ccccc23)CC1` was 1.42 µM (active); that for `NCCCN(Cc1ccc(Cl)c(Cl)c1)c1ccccn1` was “inactive”. The value for `NS(=O)(=O)c1ccc(S(=O)(=O)N2CCN(c3nc(-c4cccs4)nc4ccccc34)CC2)cc1` was 3.26 µM (active).

On to `O=S(=O)(c1ccc2c(c1)OCCO2)N1CCN(c2nc(-c3ccccc3)nc3ccccc23)CC1`, for which the Potency was 3.2 µM (active). The value for `Cc1ccc(Nc2cc(C)nc(-c3ccccc3)n2)cc1` was 4.11 µM (active); that for `CC(C)OCCCNc1nc(-c2ccccc2)nc2ccccc12` was 4.01 µM (active); that for `O=S(=O)(c1ccsc1)N1CCN(c2nc(-c3cccs3)nc3ccccc23)CC1` was 1.03 µM (active). Regarding `CN(CCN(C)c1nc(-c2cccs2)nc2ccccc12)C(=O)OC(C)(C)C`, the Potency is 5.8 µM (active).
